PubChem BioAssay AID1159580 (chemical genetic matrix, 2015)
In all, about 5,500 compounds went through this assay and about 2,000 (36%) were called active. Roughly 18% stayed inconclusive and do not appear here. Rule as the data show it: active = normalized growth mostly below about 0.91 (no sharp cut-off); inconclusive = no clear call, values can overlap the other calls; inactive = mostly above about 0.92. Some of the results follow.

Assay: chemical genetic growth profiling, strain panel (AID 1159580);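 also: tested at 20 µM; growth read once vehicle control cultures reached saturation at 30 °C; 1 = growth at the plate median or of vehicle wells; lower values mean less growth of the strain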
Settings: growth OD

Measured: normalized growth

COc1cc2c(cc1OC)CC(=O)OC2
inactive: S. cerevisiae deletion strains, locus YAL013W, strain DEP1, active compounds read low 0.985 | S. cerevisiae deletion strains, locus YBR229C, strain ROT2, active compounds read low 0.984 | S. cerevisiae deletion strains, locus YCL061C, strain MRC1, active compounds read low 1 | S. cerevisiae deletion strains, locus YDL101C, strain DUN1, active compounds read low 0.984 | S. cerevisiae deletion strains, locus YDR150W, strain NUM1, active compounds read low 0.966 | S. cerevisiae deletion strains, locus YEL061C, strain CIN8, active compounds read low 1 | S. cerevisiae deletion strains, locus YGR078C, strain PAC10, active compounds read low 1.01 | S. cerevisiae deletion strains, locus YHR030C, strain SLT2, active compounds read low 1.06 | S. cerevisiae deletion strains, locus YHR087W, strain rtc3, active compounds read low 0.997 | S. cerevisiae deletion strains, locus YJR043C, strain POL32, active compounds read low 0.993 | S. cerevisiae deletion strains, locus YJR075W, strain HOC1, active compounds read low 0.995 | S. cerevisiae deletion strains, locus YKL190W, strain CNB1, active compounds read low 1 | S. cerevisiae deletion strains, locus YLR058C, strain SHM2 (second series), active compounds read low 0.994 | S. cerevisiae deletion strains, locus YLR085C, strain ARP6, active compounds read low 1.03 | S. cerevisiae deletion strains, locus YLR262C, strain YPT6, active compounds read low 1.16 | S. cerevisiae deletion strains, locus YML094W, strain GIM5, active compounds read low 0.999 | S. cerevisiae deletion strains, locus YMR219W, strain ESC1, active compounds read low 0.971 | S. cerevisiae deletion strains, locus YMR263W, strain SAP30, active compounds read low 0.994 | S. cerevisiae deletion strains, locus YNL128W, strain TEP1, active compounds read low 1 | S. cerevisiae deletion strains, locus YNL153C, strain GIM3, active compounds read low 1.03 | S. cerevisiae deletion strains, locus YNL298W, strain CLA4 (second series), active compounds read low 1.04 | S. cerevisiae deletion strains, locus YNL322C, strain KRE1, active compounds read low 0.979 | S. cerevisiae deletion strains, locus YNR030W, strain Alg12, active compounds read low 1.02 | S. cerevisiae deletion strains, locus YPL055C, strain LGE1, active compounds read low 0.935 | S. cerevisiae deletion strains, locus YPL241C, strain CIN2, active compounds read low 1 | S. cerevisiae deletion strains, locus YPR135W, strain CTF4, active compounds read low 1.04 | S. cerevisiae strains, strain wild type, active compounds read low 1.01
active: S. cerevisiae deletion strains, locus YLR039C, strain RIC1, active compounds read low 1.23 [resistant]
